Data published in PubChem BioAssay (NCATS).
“And” between values parts separate entries of the source, which are not always exact repeats. Equal values may be shown once. Results filed as inconclusive are left out. The source made the active and inactive calls. Unless noted, calls come from the whole dose curve; as a rule, active = well fitted curve in the direction sought with a large enough effect; inconclusive = small, poorly fitted or top-dose-only effect, or another doubt; inactive = no such curve, though single readings can be large; an effect the other way counts as inactive or inconclusive.

Key:
[1] = target: Peroxisome proliferator-activated receptor delta (Homo sapiens) (UniProt Q03181); test: qHTS assay for small molecule agonists of peroxisome proliferator-activated receptor delta signaling (AID 588534; calls by dose curve;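 note: 0% = DMSO basal wells and 100% = positive control agonist at 10 µM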)
In short: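 Titration series tested in agonist mode on beta-lactamase reporter cells; 18 hrs at 37 C after a 5 hr pre-incubation. Readout: CCF4 fluorescence, 2 hrs RT. Hill equation gives EC50 and maximal response.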

[2] = qHTS assay for small molecule antagonists of peroxisome proliferator-activated receptor delta signaling (AID 588535); conditions: HEK293T PPARd-UAS-bla, beta-lactamase FRET ratio, 18 h; 460 nm channel;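 note: cells co-treated with a PPAR-delta agonist as stimulator during compound exposure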
In short: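 Beta-lactamase reporter read-out (405 nm excitation, 460/530 nm emission) after CCF4 loading for 2 hrs at RT. HEK293T PPAR-delta-UAS-bla cells, 2% charcoal/dextran FBS, compounds for 18 hrs at 37 C. Hill fit gave IC50 and efficacy.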

[3] = target: Vitamin D3 receptor (Homo sapiens) (UniProt P11473); test: qHTS assay for small molecule antagonists of vitamin D receptor signaling (AID 588541; calls by dose curve;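 note: receptor activated by calcitriol during compound treatment; series mostly up to about 77 µM; % is set by controls: 0 for no effect and ±100 for the full control effect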)
In short: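 VDR-UAS-bla HEK293T cells in 2% charcoal-stripped FBS were stimulated with 1-alpha,25-dihydroxyvitamin D3 (3 nM final) plus compound for 16 h at 37 C. The beta-lactamase CCF4 readout was normalized to 50 nM agonist and DMSO, and Hill fits gave IC50.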

[4] = target: Vitamin D3 receptor (Homo sapiens) (UniProt P11473); test: qHTS assay for small molecule agonists of vitamin D receptor signaling (AID 588543; calls by dose curve;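 note: 0% = DMSO basal and 100% = reference agonist control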)
In short: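 qHTS in agonist mode: compound titrations stimulate a VDR-driven β-lactamase reporter in HEK293T cells over 16 h at 37 °C. Response normalized to 50 nM 1α,25-dihydroxyvitamin D3 = 100%, DMSO = 0%; Hill fitting gives EC50 and maximal response.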

[5] = target: Retinoic acid receptor RXR-alpha (Homo sapiens) (UniProt P19793); test: qHTS assay for small molecule agonists of retinoid X receptor alpha signaling (AID 588544; calls by dose curve;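 note: 0% = DMSO basal wells and 100% = reference agonist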)
[6] = target: Thyroid hormone receptor beta (Homo sapiens) (UniProt P10828); test: qHTS assay for small molecule agonists of thyroid hormone receptor beta signaling (AID 588545; calls by dose curve;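 note: 0% = DMSO only and 100% = 10 nM T3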)
In short: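 Efficacy and EC50 values derive from Hill fits of qHTS titration data, normalized to 10 nM T3 and DMSO-only wells. HEK 293 reporter cells were stimulated for 18 hrs at 37 C, with beta-lactamase activity measured by CCF4 fluorescence.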

[7] = qHTS assay for small molecule antagonists of retinoid X receptor alpha signaling (AID 588546; active = well fitted inhibition curve with a large enough effect in the signal ratio, with a control signal flat, not every such curve was filed as active; the % refers to the signal ratio;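 note: cells stimulated with 9-cis-retinoic acid as agonist; % is set by controls: 0 for no effect and ±100 for the full control effect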); conditions: HEK293T RXRa-UAS-bla, beta-lactamase ratio, antagonist mode; measured here: W530 green channel, cytotoxicity proxy
In short: (§1)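 Beta-lactamase reporter inhibition, read as CCF4 fluorescence ratio (ex 405, em 460/530 nm) after 2 h at RT. HEK293T UAS-bla cells, 2500/well, were stimulated with 9-cis-RA at 500 or 100 nM final alongside test compound for 18 h at 37 C.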

[8] = target: Retinoic acid receptor RXR-alpha (Homo sapiens) (UniProt P19793); test: as above; conditions: HEK293T RXRa-UAS-bla, beta-lactamase ratio, antagonist mode
In short: as §1

[9] = target: Thyroid hormone receptor beta (Homo sapiens) (UniProt P10828); test: qHTS assay for small molecule antagonists of thyroid hormone receptor beta signaling (AID 588547; active = well fitted inhibition curve with a large enough effect in the signal ratio, with a control signal flat, not every such curve was filed as active; the % refers to the signal ratio;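 note: cells stimulated with 0.4 nM T3 agonist during compound exposure; series mostly up to about 77 µM; % is set by controls: 0 for no effect and ±100 for the full control effect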); conditions: TR-UAS-bla HEK293, beta-lactamase ratio, antagonist mode, 18 h
In short: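 TR-UAS-bla GripTite HEK293 cells in 2% charcoal/dextran FBS medium; compounds 0.59 nM to 92 uM with T3 at 0.4nM final, 18 h at 37 C. Beta-lactamase read by CCF4 fluorescence (460/530 nm); Hill fits gave IC50 and efficacy.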

[10] = qHTS assay for small molecule activators of the p53 signaling pathway (AID 651743; active = well fitted activation curve with a large enough effect in the signal ratio, not every such curve was filed as active; the % refers to the signal ratio; note: series mostly up to about 92 µM; % of control where 0% means no effect); conditions: HCT-116 p53RE-bla, beta-lactamase FRET ratio, 16 h; activation: stronger effect = higher value
In short: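 Reporter: beta-lactamase driven by p53 response elements, stably integrated in HCT-116 cells. Cells seeded at 4,000/well, 5 h preincubation, compound (DMSO) 16 h at 37 C; B/G FRET substrate 2 h RT; fluorescence intensity read.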

[11] = qHTS assay for environmental chemicals that activate the Aryl hydrocarbon Receptor (AhR) signaling pathway (AID 651777); conditions: 1A2-DRE human hepatoma cells, luciferase, 24 h; activation: stronger effect = higher value; note: % of control where 0% means no effect; nearly all actives have a fitted effect of over 15% in size
In short: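 Concentration–response screening used 1,200 1A2-DRE cells per well, 24 hr compound exposure (37 C, 5% CO2), and One-Glo luminescence as the AhR-driven CYP1A2 reporter signal.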

[12] = target: Peroxisome proliferator-activated receptor alpha (Homo sapiens) (UniProt Q07869); test: qHTS assay for small molecule agonists of the peroxisome proliferator-activated receptor alpha (PPARalpha) signaling pathway (AID 651778); conditions: PathHunter PPARalpha complementation, chemiluminescence, 6 h; max response: stronger effect = higher value; note: % of control where 0% means no effect
In short: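 Enzyme-fragment complementation assay in which ligand-bound PPARalpha translocates and forms an active enzyme that generates chemiluminescence. Cells were plated overnight, exposed to compound for 6 hr at 37 C, and then given detection reagent for 60 min at room temperature.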

[13] = qHTS assay for small molecule agonists of the antioxidant response element (ARE) signaling pathway measured by Nrf2-dependant transcriptional activity (AID 720636; active = well fitted curve in the direction sought with a large enough effect in the repeat runs; an effect the other way counts as inactive or inconclusive;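 note: HepG2 cells with an ARE-driven luciferase reporter; % of control where 0% means no effect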)
In short: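 Attachment 6 hr at 37 C, then compound versus DMSO vehicle for 16 hr in ARE-luc HepG2 cells (1% dialyzed FBS); luminescence recorded 30 min after ONE-Glo addition at room temperature.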

[14] = qHTS assay for small molecule agonists of the antioxidant response element (ARE) signaling pathway measured by Nrf2-dependant transcriptional activity - cell viability counter screen (AID 720653; active = well fitted curve in the direction sought with a large enough effect in the repeat runs; an effect the other way counts as inactive or inconclusive; note: % is set by controls: 0 for no effect and ±100 for the full control effect); conditions: ARE-bla HepG2 viability, CellTiter-Glo ATP luminescence, 16 h; max response: stronger effect = lower value
In short: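 ARE-bla HepG2 cells treated with compounds for 16 h at 37C; this counter screen measures viability as intracellular ATP by CellTiter-Glo luminescence after 30 min at room temperature.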

[15] = qHTS assay for cell viability of HEK293 cells (AID 743288); conditions: ATP luminescence (CellTiter-Glo), 18 h; max response: stronger effect = lower value; note: % is set by controls: 0 for no effect and ±100 for the full control effect; nearly all actives have a fitted effect of over 50% in size
In short: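 Quantitative high-throughput screen: compounds were pinned onto parental HEK293 cells (2,000 per well) after a minimum 5 h settling at 37 C, incubated 18 h at 37 C, and intracellular ATP measured by luciferase luminescence.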

[16] = qHTS assay for cell viability of the p53RE-bla HCT-116 cell line (AID 743292); note: % is set by controls: 0 for no effect and ±100 for the full control effect; nearly all actives have a fitted effect of over 55% in size
In short: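 Compound-exposed HCT-116 (p53RE-bla) cells, 4,000 per well, were kept 16 h at 37 C following a 5 h preincubation. Cell number was estimated from total ATP by CellTiter-Glo luminescence read after 30 min at room temperature.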

[17] = target: Nuclear receptor subfamily 1 group I member 2 (Rattus norvegicus) (UniProt Q9R1A7); test: qHTS assay for small molecule activators of the rat pregnane X receptor (rPXR) signaling pathway (AID 651751; call rule not given here; note: 0% is about no effect); conditions: rPXR reporter cells, luciferase (One-Glo), 24 h
[18] = target: Glucocorticoid receptor (Homo sapiens) (UniProt P04150); test: qHTS assay for small molecule agonists of glucocorticoid receptor signaling (AID 588532; active = well fitted curve in the direction sought with a large enough effect in the signal ratio, with a control signal flat; the % refers to the signal ratio;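 note: 100% = dexamethasone at 0.1 µM and 0% = DMSO only wells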); conditions: HeLa MMTV-bla, beta-lactamase ratio, agonist, 18 h; activation: stronger effect = higher value, percent of dexamethasone control, DMSO zero
In short: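 HeLa GRE-bla reporter cells; 18 h compound exposure at 37 C; 2 h CCF4 loading at room temperature; fluorescence at 460 and 530 nm; EC50 by Hill equation.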

[19] = target: Glucocorticoid receptor (Homo sapiens) (UniProt P04150); test: qHTS assay for small molecule antagonists of glucocorticoid receptor signaling (AID 588533; active = well fitted inhibition curve with a large enough effect in the signal ratio, with a control signal flat, not every such curve was filed as active; the % refers to the signal ratio; note: % is set by controls: 0 for no effect and ±100 for the full control effect)
In short: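 Antagonist-mode qHTS: compound titrations added to GRE-bla HeLa cells, then dexamethasone 2 nM final; 18 h, 37 C. CCF4 FRET fluorescence normalized to dexamethasone and DMSO; IC50 from Hill fit.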

[20] = qHTS assay for small molecule activators of the nuclear factor-kappa B (NF-kB) signaling pathway (AID 651749; active = well fitted activation curve with a large enough effect in the signal ratio; the % refers to the signal ratio; note: series mostly up to about 77 µM; % of control where 0% means no effect); conditions: NF-kB-bla ME-180 cells, beta-lactamase FRET ratio, 16 h; activation: stronger effect = higher value
In short: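 NF-kB-bla ME-180 cells, 2,000/well; 23 nL compound or DMSO pinned; 16 hr, 37C/5% CO2; beta-lactamase FRET read-out.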

Chain of Glucocorticoid receptor (Homo sapiens) (P04150 whole entry, looked up): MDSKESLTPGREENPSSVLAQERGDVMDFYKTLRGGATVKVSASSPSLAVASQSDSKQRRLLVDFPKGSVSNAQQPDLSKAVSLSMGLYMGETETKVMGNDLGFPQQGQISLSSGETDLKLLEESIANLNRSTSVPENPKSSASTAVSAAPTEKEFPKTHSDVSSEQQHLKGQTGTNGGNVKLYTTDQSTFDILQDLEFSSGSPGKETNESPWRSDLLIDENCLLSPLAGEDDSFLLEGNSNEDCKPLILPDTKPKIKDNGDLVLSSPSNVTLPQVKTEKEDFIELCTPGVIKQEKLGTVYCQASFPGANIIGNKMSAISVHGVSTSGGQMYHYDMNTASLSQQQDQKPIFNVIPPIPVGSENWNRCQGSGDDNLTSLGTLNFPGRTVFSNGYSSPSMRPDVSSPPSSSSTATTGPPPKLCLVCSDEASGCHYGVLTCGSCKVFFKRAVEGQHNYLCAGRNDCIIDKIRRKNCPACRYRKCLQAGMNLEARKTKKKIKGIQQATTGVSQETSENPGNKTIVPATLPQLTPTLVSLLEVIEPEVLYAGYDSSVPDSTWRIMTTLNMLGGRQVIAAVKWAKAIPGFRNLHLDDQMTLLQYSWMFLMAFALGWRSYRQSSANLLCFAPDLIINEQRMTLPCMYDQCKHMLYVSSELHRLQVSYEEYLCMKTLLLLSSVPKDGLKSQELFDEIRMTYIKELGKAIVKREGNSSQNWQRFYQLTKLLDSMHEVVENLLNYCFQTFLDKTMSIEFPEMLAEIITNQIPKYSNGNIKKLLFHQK
Chain of Thyroid hormone receptor beta (Homo sapiens) (P10828 whole entry, looked up): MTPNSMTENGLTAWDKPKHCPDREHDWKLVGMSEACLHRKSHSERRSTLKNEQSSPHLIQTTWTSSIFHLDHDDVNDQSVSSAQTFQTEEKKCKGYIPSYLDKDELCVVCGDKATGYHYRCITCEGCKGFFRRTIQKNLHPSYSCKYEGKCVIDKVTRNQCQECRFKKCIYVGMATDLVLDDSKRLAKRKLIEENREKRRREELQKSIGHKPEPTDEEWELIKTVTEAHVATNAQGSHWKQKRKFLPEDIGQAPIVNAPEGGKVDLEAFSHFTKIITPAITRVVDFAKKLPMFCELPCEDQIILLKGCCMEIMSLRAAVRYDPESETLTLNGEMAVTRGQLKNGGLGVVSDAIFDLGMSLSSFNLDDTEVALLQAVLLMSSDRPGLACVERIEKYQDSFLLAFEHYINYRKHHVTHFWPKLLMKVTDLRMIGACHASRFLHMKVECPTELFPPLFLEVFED
Chain of Vitamin D3 receptor (Homo sapiens) (P11473 whole entry, looked up): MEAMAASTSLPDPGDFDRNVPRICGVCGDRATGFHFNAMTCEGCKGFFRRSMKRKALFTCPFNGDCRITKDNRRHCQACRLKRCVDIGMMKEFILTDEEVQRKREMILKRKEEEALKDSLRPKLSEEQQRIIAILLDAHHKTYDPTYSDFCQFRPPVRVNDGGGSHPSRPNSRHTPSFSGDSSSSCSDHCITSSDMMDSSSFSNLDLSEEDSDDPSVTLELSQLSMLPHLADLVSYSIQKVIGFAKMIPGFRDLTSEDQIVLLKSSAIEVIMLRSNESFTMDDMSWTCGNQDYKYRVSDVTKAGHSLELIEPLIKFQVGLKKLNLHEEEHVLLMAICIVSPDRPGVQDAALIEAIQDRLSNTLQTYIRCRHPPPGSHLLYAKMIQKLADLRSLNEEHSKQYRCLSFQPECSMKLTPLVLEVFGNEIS
Chain of Retinoic acid receptor RXR-alpha (Homo sapiens) (P19793 whole entry, looked up): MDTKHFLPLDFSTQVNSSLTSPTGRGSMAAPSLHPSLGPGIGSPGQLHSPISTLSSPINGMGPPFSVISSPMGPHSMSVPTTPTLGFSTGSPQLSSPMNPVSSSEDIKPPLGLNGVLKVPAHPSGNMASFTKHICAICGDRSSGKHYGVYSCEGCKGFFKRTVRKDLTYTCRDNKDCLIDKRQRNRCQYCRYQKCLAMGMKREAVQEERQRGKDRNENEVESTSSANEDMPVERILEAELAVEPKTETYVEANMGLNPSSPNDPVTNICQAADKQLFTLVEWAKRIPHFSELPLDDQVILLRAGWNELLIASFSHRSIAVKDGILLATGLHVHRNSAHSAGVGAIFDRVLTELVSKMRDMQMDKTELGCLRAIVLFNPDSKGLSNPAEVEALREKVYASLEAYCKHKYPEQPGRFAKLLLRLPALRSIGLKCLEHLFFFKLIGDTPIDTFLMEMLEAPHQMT
Chain of Peroxisome proliferator-activated receptor alpha (Homo sapiens) (Q07869 whole entry, looked up, the tested form may be a part): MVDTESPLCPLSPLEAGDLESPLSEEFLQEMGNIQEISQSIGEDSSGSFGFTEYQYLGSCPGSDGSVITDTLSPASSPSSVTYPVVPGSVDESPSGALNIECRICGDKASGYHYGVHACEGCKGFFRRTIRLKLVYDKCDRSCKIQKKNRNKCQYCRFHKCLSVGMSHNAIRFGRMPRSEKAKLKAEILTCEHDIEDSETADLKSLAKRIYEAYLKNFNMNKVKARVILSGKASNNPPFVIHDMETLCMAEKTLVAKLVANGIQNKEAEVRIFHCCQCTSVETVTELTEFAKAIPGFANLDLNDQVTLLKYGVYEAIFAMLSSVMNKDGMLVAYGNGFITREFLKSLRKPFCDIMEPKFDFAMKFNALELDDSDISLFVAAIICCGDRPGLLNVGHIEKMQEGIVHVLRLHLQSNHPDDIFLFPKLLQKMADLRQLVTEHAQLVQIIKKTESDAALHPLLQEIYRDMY
Chain of Nuclear receptor subfamily 1 group I member 2 (Rattus norvegicus) (Q9R1A7 whole entry, looked up): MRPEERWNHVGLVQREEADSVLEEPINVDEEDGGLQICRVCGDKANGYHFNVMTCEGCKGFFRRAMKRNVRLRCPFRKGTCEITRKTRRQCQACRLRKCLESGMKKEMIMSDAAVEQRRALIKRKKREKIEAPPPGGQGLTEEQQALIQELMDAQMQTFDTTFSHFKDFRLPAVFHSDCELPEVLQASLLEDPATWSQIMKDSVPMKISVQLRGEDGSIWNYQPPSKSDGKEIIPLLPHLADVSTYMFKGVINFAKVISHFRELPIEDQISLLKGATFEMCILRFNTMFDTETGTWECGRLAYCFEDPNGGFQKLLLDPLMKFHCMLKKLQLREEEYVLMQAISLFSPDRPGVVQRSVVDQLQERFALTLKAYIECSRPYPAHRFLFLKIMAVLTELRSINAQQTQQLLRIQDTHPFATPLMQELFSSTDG
Chain of Peroxisome proliferator-activated receptor delta (Homo sapiens) (Q03181 whole entry, looked up): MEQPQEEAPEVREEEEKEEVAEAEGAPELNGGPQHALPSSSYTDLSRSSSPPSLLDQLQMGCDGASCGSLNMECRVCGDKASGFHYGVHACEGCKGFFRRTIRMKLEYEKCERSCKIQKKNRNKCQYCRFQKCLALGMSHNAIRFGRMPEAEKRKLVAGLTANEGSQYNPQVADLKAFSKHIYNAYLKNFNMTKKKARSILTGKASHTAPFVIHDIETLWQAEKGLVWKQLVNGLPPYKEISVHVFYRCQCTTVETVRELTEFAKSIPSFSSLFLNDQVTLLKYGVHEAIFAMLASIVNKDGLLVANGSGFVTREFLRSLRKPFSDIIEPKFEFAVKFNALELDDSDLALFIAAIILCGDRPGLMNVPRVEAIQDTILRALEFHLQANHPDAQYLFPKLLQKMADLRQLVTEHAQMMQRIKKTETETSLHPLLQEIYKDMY

SMILES | outcome [1] | max response [2] | Potency [3] | outcome [4] | Potency [5] | Potency [6] | max response [7] [%] | max response [8] | activity change % (negative = inhibition) [9] | activation [10] | activation [11] | max response [12] | Potency [13] | max response [14] | max response [15] | Potency [16] | max response [17] | activation [18] | Potency [19] | activation [20]
CCOP(=O)(OCC)OP(=O)(OCC)OCC | inactive | 14.8% | inactive | inactive | inactive | inactive | -3.28 | -9.63% (inactive) | 15.3% (inactive) | -6.2% (inactive) | -0.108% (inactive) | -1.23% (inactive) | inactive | 5.73% (inactive) | -8.91% (inactive) | inactive | 8.32% (inactive) | – | – | –
COc1ccc(-c2ccccc2)cc1NNC(=O)OC(C)C | – | – | inactive | inactive | – | inactive | – | – | – | -1.18% (inactive) | – | -0.526% (inactive) | inactive | -7.29% (inactive) | -21.9% (inactive) | inactive | -11.3% (inactive) | -5.42% (inactive) | inactive | -0.684% (inactive)
O=C(O)C(F)(F)C(F)(F)C(F)(F)C(F)(F)C(F)(F)C(F)(F)C(F)(F)C(F)(F)C(F)(F)F | inactive | 7.25% and 27.2% | – | – | inactive | inactive | -7.72 | – | -14.6% (inactive) and -11.9% (inactive) | 5.35% (inactive) | -2.6% (inactive) and 0.106% (inactive) | -0.9% (inactive) and 3.39% (inactive) | inactive | -6.6% (inactive) and -12.4% (inactive) | -5.33% (inactive) and -8.2% (inactive) | inactive | -0.489% (inactive) and -1.36% (inactive) | -0.443% (inactive) | inactive | 1.39% (inactive) and -1.65% (inactive)
COP(=O)(OC)SCn1c(=O)oc2cc(Cl)cnc21 | inactive | – | – | inactive | – | – | – | – | – | 13.8% (inactive) | – | -1.8% (inactive) | inactive | – | -26% (inactive) | inactive | -7.83% (inactive) | – | inactive | -1.51% (inactive)
C=CCOC(=O)C(C)(C)OC(=O)c1cc(-n2c(=O)cc(C(F)(F)F)n(C)c2=O)ccc1Cl | inactive | 15.1% | – | inactive | inactive | inactive | -18.1 | 23.7% (inactive) | -9.78% (inactive) | – | 1.35% (inactive) | 2.63% (inactive) | inactive | – | -6.91% (inactive) | – | – | -1.05% (inactive) | inactive | –
Cc1nn(-c2cc(NS(C)(=O)=O)c(Cl)cc2Cl)c(=O)n1C(F)F | inactive | -1.23% | inactive | inactive | inactive | inactive | -3.07 | -28.1% (inactive) | -13.9% (inactive) | -4.43% (inactive) | -2.63% (inactive) | -0.197% (inactive) | inactive | 1.41% (inactive) | -6.27% (inactive) | inactive | -0.675% (inactive) | – | – | –
